{"source": "PubChem BioAssay (EPA / NIEHS)", "note": "Several values for one entry are separate records, joined by “and”; a condition that tells them apart may be missing. Equal values may be shown once. The source holds several records for some structures; these can differ, active in one and inactive in another. Activity calls are given as the source filed them. The calls were made as follows: active = hit-call score of the fitted dose curve at least 0.9, where 1 is the maximum; inactive = score below 0.9."}
{"experiment": "BSK_BE3C_SRB: Viability Assessment in the BioMAP Diversity Plus: BE3C Assay (AID 2283028);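 as to AC50: fitted both ways so AC50 may mark signal gain or loss versus DMSO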", "details": "primary human bronchial epithelial cells", "description": "BSK_BE3C is a cell-based, multiplexed-readout assay that uses bronchial epithelial cell, a human lung primary cell, with measurements taken at 24 hours after chemical dosing in a 96-well plate.BSK_BE3C_SRB is an assay component measured in the BSK_BE3C assay. It measures 0.1% sulforhodamine related to cell death using Sulforhodamine staining technology.Data from the assay component BSK_BE3C_SRB was analyzed into 1 assay endpoint. This assay endpoint, BSK_BE3C_SRB, was analyzed with bidirectional fitting relative to DMSO as the negative control and baseline of activity. Using a type of viability reporter, gain or loss-of-signal activity can be used to understand changes in the signaling. Furthermore, this assay endpoint can be referred to as a primary readout, because this assay has produced multiple assay endpoints where this one serves a signaling function. To generalize the intended target to other relatable targets, this assay endpoint is annotated to the cell morphology intended target family, where the subfamily is cell conformation.\nThe levels of cell surface (or secreted, indicated by the prefix \"s\") biomarker endpoints were measured by ELISA. Overt cytotoxicity to cells in confluent adherent cultures (all systems other than the BT system) was assessed by measuring total protein levels using sulforhodamine B (SRB) staining in parallel cultures at the time of biomarker measurements, indicated as SRB endpoints. For proliferation assays for adherent cell types, individual cell types are cultured at sub-confluence and relative cell numbers quantified by SRB staining at time points optimized for each system (48 h: 3C and CASM3C systems; 72 h: BT and HDF3CGF systems; 96 h: SAg system). SRB was performed by staining cells with 0.1% SRB after fixation with 10% TCA and reading wells at 560 nm.Viability and proliferation of PBMC (T cells) was quantified by Alamar Blue reduction for the SAg and BT systems. For PBMC viability (referred to as PBMC Cytotoxicity within the assay endpoint names), cells were plated (75,000/well in a 96-well plate) and then chemical samples added for 1 h before addition of activators, SEB and TSST-1 (20 ng/mL final concentration each). Cells were incubated for 90 h. Then, Alamar Blue (20 uL/well) (Invitrogen, Cat DAL1100) was added for 6 h, and the plates were read with a fluorescence microplate reader at 546/580 nm (excitation/emission). For PBMC proliferation, cells were plated and activated as above but incubated for only 16 h prior to addition of Alamar Blue. Plates were read after 6 h."}
{"smiles": "C=C(C)C(=O)OCCC(F)(F)C(F)(F)C(F)(F)C(F)(F)C(F)(F)C(F)(F)F", "outcome": "inactive"}
{"smiles": "Oc1cc2ccccc2c2ccccc12", "AC50": "28.8 µM (active)"}
{"smiles": "Cc1cc(C)c(O)c(C)c1", "outcome": "inactive"}
{"smiles": "COCC(C)O", "note": "(stereo not given)", "outcome": "inactive"}
{"smiles": "FC(F)(I)C(F)(F)C(F)(F)C(F)(F)C(F)(F)C(F)(F)I", "AC50": "23.6 µM (active) [middle of 5 runs]"}
{"smiles": "CCCCC(CC)COC(=O)CCCCC(=O)OCC(CC)CCCC", "note": "(stereo not given)", "outcome": "inactive"}
{"smiles": "CCCCCCCCCCCCc1ccccc1S(=O)(=O)O", "AC50": "7.1 µM (active)"}
{"smiles": "CC[C@H](c1ccc(O)cc1)[C@@H](CC)c1ccc(O)cc1", "AC50": "35.8 µM (active)"}
{"smiles": "C#C[C@]1(O)CC[C@H]2[C@@H]3CCC4=CC(=O)CC[C@@H]4[C@H]3CC[C@@]21C", "outcome": "inactive"}
{"smiles": "OCCC(F)(F)C(F)(F)C(F)(F)C(F)(F)C(F)(F)C(F)(F)C(F)(F)C(F)(F)F", "AC50": "22.8 µM (active) and 20 µM (active)", "outcome": "inactive"}
{"smiles": "N#C[C@@H]1CC(F)(F)CN1C(=O)CNC1CC2CCC(C1)N2c1ncccn1", "note": "(stereo not given in full)", "outcome": "inactive"}
{"smiles": "CC(C)(C)CC(C)(C)c1ccc(O)c(-n2nc3ccccc3n2)c1", "outcome": "inactive"}
{"smiles": "CC(O)CO", "note": "(stereo not given)", "outcome": "inactive"}
{"smiles": "COCC(C)OCC(C)O", "note": "(stereo not given)", "outcome": "inactive"}
{"smiles": "CCCOc1sc(C(=O)N2CCC(c3cc(CN)ccc3F)CC2)c(C)c1Br", "AC50": "4.93 µM (active)"}
{"smiles": "O=C(O)Cc1cc(I)c(Oc2cc(I)c(O)c(I)c2)c(I)c1", "AC50": "8.8 µM (active)"}
{"smiles": "CCCCCCCCCCCCN1CCCC1=O", "AC50": "32.8 µM (active)"}
{"smiles": "CCCCCCC(=O)O", "outcome": "inactive"}
{"smiles": "Oc1cccc(O)c1", "outcome": "inactive"}
{"smiles": "CCc1nn(C2CCCCC2)c2cc(C3(C#N)CCC(C(=O)O)CC3)ccc12", "note": "(stereo not given)", "outcome": "inactive"}
{"smiles": "CCCCCCCCC(=O)O", "outcome": "inactive"}
{"smiles": "CC(C)(C)c1cc(C(C)(C)C)c(O)c(C(C)(C)C)c1", "outcome": "inactive"}
{"smiles": "COc1ccc([N+](=O)[O-])cc1N", "outcome": "inactive"}
{"smiles": "OC1CCC(C2CCCCC2)CC1", "note": "(stereo not given)", "outcome": "inactive"}
{"smiles": "CCCCOCCO", "outcome": "inactive"}
{"smiles": "CC(C)(C)c1ccc(O)c(C(C)(C)C)c1", "AC50": "32 µM (active)"}
{"smiles": "CN1CCN(c2ccccc2/C=C2\\SCCN(c3ccc(Cl)c(Cl)c3)C2=O)CC1", "AC50": "33.3 µM (active)"}
{"smiles": "CCC(C)(C)C1CCC(O)CC1", "note": "(stereo not given)", "outcome": "inactive"}
{"smiles": "c1ccc2c(c1)Cc1ccccc1-2", "outcome": "inactive"}
{"smiles": "CC[C@H](C)[C@@H](C(=O)O)n1sc2ccccc2c1=O", "outcome": "inactive"}
{"smiles": "NC(=O)N(O)[C@@H]1C=C[C@H](Oc2cccc(Oc3ccc(F)cc3)c2)C1", "outcome": "inactive"}
{"smiles": "CCc1ccc(CCOc2ccc(CC3SC(=O)NC3=O)cc2)nc1", "note": "(stereo not given)", "outcome": "inactive"}
{"smiles": "CC(C)(C)c1cccc(C(C)(C)C)c1O", "outcome": "inactive"}
{"smiles": "CN(C)C=O", "outcome": "inactive"}
{"smiles": "c1ccc2c(c1)ccc1ccccc12", "outcome": "inactive"}
{"smiles": "CCCOC(=O)c1ccc(O)cc1", "outcome": "inactive"}
{"smiles": "Cc1cc(CCN2CCN(c3nsc4ccccc34)CC2)cc2c1NC(=O)CC2(C)C", "AC50": "32.4 µM (active)"}
{"smiles": "Nc1cccc2c(N)cccc12", "outcome": "inactive"}
{"smiles": "CCOC(=O)CC(O)(CC(=O)OCC)C(=O)OCC", "outcome": "inactive"}
